Screening data from PubChem BioAssay.
Sampled rows, rich in hits. Any-hit rate of the full collection: about 19%.
SW480 rerep = inducers of DNA re-replication in SW480 colon cancer cells. SW480 DNA re-replication, Hoechst DNA content imaging, 48 h. Potency, µM (titrated, usually from 46.1 µM), inactives show at the highest dose re-replication activation, hits mostly activators. hit rate 1.8% among 340,000. AID 624297; further: potency means the concentration at half of the fitted maximal effect; % of control where 0% means no effect; nearly all actives have a fitted effect of over 55% in size
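Cells (250 per well) received 23 nL compound or DMSO by pin tool and were kept 48 hr at 37 C, 5% CO2. Nuclei were then stained with Hoechst for 40 min and scanned for DNA content.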
MCF10A rerep = induces DNA re-replication in MCF 10a normal breast cells. MCF 10A DNA re-replication, Hoechst nuclear intensity, 48 h. Potency, µM (highest dose often 46.1 µM), for inactives: top-dose activity, positive = re-replication, most hits filed as activators. hit rate 2.9% among 350,000; further: potency means the concentration at half of the fitted maximal effect; % of control where 0% means no effect; nearly all actives have a fitted effect of over 50% in size
DT40 TDP1 no CPT = qHTS for Inhibitors of human tyrosyl-DNA phosphodiesterase 1 (TDP1): qHTS in cells in absence of CPT | Potency, µM (top dose mostly 46.2 µM), without a hit: at the top dose activity change, negative = growth inhibition, usual class: inhibitors | hit rate 15% among 420,000 | DT40 Tdp1-/- hTDP1 cells, no CPT, ATP luminescence, 48 h; further: potency means the concentration at half of the fitted maximal effect; on the % scale 0 is the no-effect control and ±100 the full control effect; nearly all actives have a fitted effect of over 55% in size
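Chicken DT40 Tdp1-/- cells stably complemented with human TDP1 were seeded at 400 cells/well with DMSO in place of 20 nM camptothecin. After compound pinning, cells grew at least 48 hr at 37 °C; viability read by CellTiter-Glo luminescence.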
DT40 TDP1 CPT = growth inhibition of DT40 Tdp1-/-;hTDP1 cells with camptothecin (screen for TDP1 inhibitors). chicken DT40 Tdp1-/-;hTDP1 cells + 20 nM CPT, ATP luminescence, 48 h. Potency, µM (titrated, usually from 46.2 µM), inactives show top-dose activity change, negative = growth inhibition, most hits filed as inhibitors. hit rate 12% among 420,000; further: potency means the concentration at half of the fitted maximal effect; on the % scale 0 is the no-effect control and ±100 the full control effect; nearly all actives have a fitted effect of over 55% in size
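Chicken DT40 Tdp1-/- cells stably complemented with human TDP1 were seeded at 400 cells/well in medium containing 20 nM camptothecin, exposed to pin-transferred compounds, and grown at 37 °C for at least 48 hr. Viability was read as ATP luminescence.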
Chronic BCR inh = blocks chronic active B-cell receptor signaling. Potency, µM (series often up to 46.1 µM), for inactives: at the highest dose activity change, negative = inhibition, hits mostly inhibitors. hit rate 0.05% among 340,000. ABC-DLBCL IkBa-CBG/CBR reporter, luminescence ratio, 4 h. AID 493014; active means well fitted inhibition curve with a large enough effect in the signal ratio, with a control signal flat, not every such curve was filed as active; inconclusive means small, poorly fitted or top-dose-only effect, or effect the other way, or a change in a side signal; the % refers to the signal ratio;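 further: potency means the concentration at half of the fitted maximal effect; plate controls were basal doxycycline-induced cells for no effect and cells given 10 µM MG132 for full effect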
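Compounds up to 46 uM were incubated four hours with TMD8 cells whose green CBG68 luciferase is fused to IkappaBalpha; red CBR luminescence normalised the signal, and concentration-effect curves were fitted to fusion, red and ratio data.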
IL1B secr inh = blocks inflammasome-driven IL-1 beta release; THP-1 LPS/ATP IL-1B secretion, AlphaLISA, 16 h; hits give low values; activity change, % at 57.5 µM; hit rate 4.7% among 360,000; in the data active means activity change below about -50%; inconclusive means mostly about -30% to -49%; further: on the % scale 0 is the no-effect control and ±100 the full control effect
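THP-1 cells pretreated 1 hr with compounds (up to 57.5 uM final), then stimulated with LPS (250 ng/mL final) plus ATP (1.25 mM final); secreted IL-1B measured by AlphaLISA after 16 hr, decreased signal indicating inhibition.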
Active calls of the source: *; ? = inconclusive; / = no result given; [ ] = another dose, or the depositor's remark. Unless noted, the call rests on the fitted dose curve; in most records, active means well fitted curve in the direction sought with a large enough effect; inconclusive means small, poorly fitted or top-dose-only effect, or another doubt; inactive means no such curve, though single readings can be large; an effect the other way counts as inactive or inconclusive.

SMILES | SW480 rerep | MCF10A rerep | DT40 TDP1 no CPT | DT40 TDP1 CPT | Chronic BCR inh | IL1B secr inh
CCOc1ccccc1NC(=O)C(OC(=O)c1cc(C)oc1C)c1ccccc1 (configuration not stated) | ? | ? | 18µM* | ? | -2% | 0
Cc1cccc(-n2c(SCC(=O)N3CCCC3)nc3n[nH]c(C)c3c2=N)c1 | -2% | -1% | ? | ? | ? | -28
O=C(Nc1ccc2oc(-c3cccc(F)c3)nc2c1)c1ccc2ccccc2c1 | / | / | -18% | -6% | / | /
C=CCc1c(NCCO)nc(C)[nH]c1=O | -31% | 86% | -13% | -11% | 7% | 0
O=C(O)CC(c1ccc(C(F)(F)F)cc1)N1Cc2ccccc2C1=O (configuration not stated) | 9% | 0% | -3% | 3% | -1% | 31
Cc1nc2oc3c(NCC4CCCO4)ncnc3c2c2c1COC(C)(C)C2 (configuration not stated) | -24% | 4% | -1% | 0% | ? | ?
Cc1ccc(CNC(=O)C2CCCN2S(=O)(=O)c2ccc(F)cc2)cc1 (configuration not stated) | -9% | 1% | -20% | -20% | -3% | 5
O=C(c1cc(Cl)nc2ccccc12)N(Cc1nnc(-c2ccccc2Cl)o1)C1CC1 | 15% | 19% | 21µM* | 16µM* | / | -7
Cc1ccc(S(=O)(=O)N2CCN(C(=O)CN3CCCSc4ccccc43)CC2)cc1 | 3% | 16% | ? | ? | 8% | -23
CNC(=O)c1c(NC(=O)c2ccc(S(=O)(=O)N3CCCc4ccccc43)cc2)sc2c1CCN(C)C2 | ? | 21µM* | 13µM* | 23µM* | 4% | 61
COc1cc2c(cc1OC)C(COc1ccc(F)cc1)N(C(=O)c1cccc(F)c1)CC2 (configuration not stated) | / | / | ? | 16µM* | -11% | /
N#C/C(=C/c1cccc(O)c1)C(=O)NCc1ccc(Cl)cc1 | 21% | ? | 16µM* | ? | ? | -103*
Cc1ccc(C(=O)Nc2ccccc2N2CCCCC2)o1 | -3% | ? | ? | 26µM* | 0% | 45
Cc1ccc([N+](=O)[O-])cc1NC(=O)/C=C/C(=O)O | -18% | 3% | 13% | 1% | -3% | 25
O=C(CCc1nc2ccccc2c(=O)[nH]1)NNC(=O)c1ccc(Cl)cc1 | -2% | 0% | 0% | -8% | -13% | 16
O=C1CC(SC2=NCCS2)C(=O)N1c1cccc(Cl)c1Cl (configuration not stated) | ? | 27% | 1% | -1% | -10% | 18
Cc1cc(C)cc(NC(=O)C2CC(=O)N(c3ccccc3)C2)c1 (configuration not stated) | / | / | ? | -24% | / | /
CCCN1C(=O)SC(CC(=O)Nc2cccc3ccccc23)C1=O (configuration not stated) | 5% | 6% | 16µM* | 16µM* | -1% | 19
CC1CCc2c(sc3nnn(CC(=O)Nc4ccc(Cl)cc4)c(=O)c23)C1 (configuration not stated) | / | / | ? | ? | -1% | /
C(=C\c1ccccc1)/CN1CCN(C(c2ccccc2)c2ccccc2)CC1 | 0% | ? | ? | ? | -2% | 16
O=C(O)c1ccc(NS(=O)(=O)c2cc(C(=O)O)ccc2Br)cc1 | -6% | 1% | -18% | 3% | 1% | -3
COc1ccc(NC(=O)Cn2ncc(Cl)c(Cl)c2=O)cc1S(=O)(=O)N1CCOCC1 | 4.6µM* | 4.1µM* | 10µM* | 12µM* | ? | -54*
Cc1ccccc1Cn1c(SCc2ccc(C(=O)NC3CCCCC3)cc2)nc2ccncc21 | / | / | ? | 23µM* | / | /
CCOC(=O)Cc1ccc(NC(=O)c2ccc(C(C)(C)C)cc2)cc1 | -19% | 2%[9.22 µM] | 15µM* | 18µM* | -27% | -56*
CCCCC(=O)NC(=S)Nc1c(C)cc(Br)cc1C | -702% | 11% | 18µM* | 21µM* | ? | 31
SMILES | SW480 rerep | MCF10A rerep | DT40 TDP1 no CPT | DT40 TDP1 CPT | Chronic BCR inh | IL1B secr inh
CCCCCC(=O)N1C[C@H](n2cc(COC(=O)c3ccccc3)nn2)[C@@H](O)C[C@@H]1c1ccccc1 | / | / | 4% | 4% | / | -3
O=C(c1cc(C(F)(F)F)cc(C(F)(F)F)c1)N1CCC2(CC1)CN(c1ccccc1)C2 | / | / | 13µM* | ? | / | /
CCOC(=O)c1c(NC(=O)/C=C/c2ccc(C)cc2)sc2c1CCCC2 | / | / | -3% | 17% | / | /
Cc1c(C(=O)NCc2ccc3c(c2)OCCO3)sc(=O)n1Cc1ccc(C(=O)N(C)C)cc1 | / | / | ? | ? | / | 20
CCCc1c(-c2ccc(Cl)cc2)ncn1CCc1ccccc1OC | / | / | 5.8µM* | 6.5µM* | / | -93*
COc1cccc(-c2cc(C(=O)Nc3c(C)nn(Cc4ccccc4Cl)c3C)no2)c1 | / | / | 13µM* | 9.2µM* | / | /
CCN1CCN(c2cc(C)c3cc(NC(=O)/C=C/c4cccc(Cl)c4)ccc3n2)CC1 | / | / | -7% | 5.2µM* | / | /
COc1ccccc1CNc1nc(Nc2ccc(C)cc2C)c2sccc2n1 | / | / | 7.3µM* | 15µM* | / | ?
CC(C)S(=O)(=O)C/C(N)=N/OC(=O)c1cc(Cl)cc(Cl)c1 | ? | ? | -7% | 11% | 1% | /
COc1cc(OC)nc(Nc2nc(C(N)CCc3ccccc3)cs2)n1 (configuration not stated) | / | / | ? | 26µM* | / | ?
O=C(CNc1cccc([N+](=O)[O-])c1)NCCCc1ccccc1 | -5% | -3% | ? | -3% | 9% | -96*
CC1(C(=O)NCc2ccccc2)CN(S(C)(=O)=O)CC(=O)N1Cc1cccs1 (configuration not stated) | / | / | 4% | -12% | / | -16
COc1cc(CN(CC(C)C)S(=O)(=O)c2ccccc2Br)cc(OC)c1 | 53% | 16% | ? | ? | 7% | -18
CCc1ccc(NC(=O)CCn2nc(-c3ccccc3OC)c3c(C)cc(C)nc32)cc1 | / | / | 21µM* | ? | / | /
CCOC(=O)Cn1nc(-c2ccc(F)cc2)cc(Cc2ccccc2)c1=O | 14% | 9% | -3% | -23% | -1% | -6
C=Cc1ccc(Cn2c(C)c(CNCc3ccc(SC)cc3)c(C(=O)O)c2C)cc1 | / | / | -3% | 5% | / | /
c1cncc(-c2csc(-c3cccnc3)n2)c1 | 1% | 3% | -15% | -14% | ? | -25
